According to PubChem BioAssay AID1476 (National Center for Advancing Translational Sciences (NCATS), 2009):
Out of some 200,000 compounds screened, about 4,500 (2.2%) were called active. Roughly 12% stayed inconclusive and do not appear here. For the sample, actives were picked, then their nearest neighbours and some compounds at random. Values without a mark were called inactive. Calls come from the whole dose curve; as a rule, active = well fitted inhibition curve with a large enough effect; inconclusive = small, poorly fitted or top-dose-only effect, or effect the other way; inactive = flat fitted curve, though single readings scatter.

Target: Cruzipain (Trypanosoma cruzi) (UniProt P25779)
Sequence (P25779 123-467 limits assumed): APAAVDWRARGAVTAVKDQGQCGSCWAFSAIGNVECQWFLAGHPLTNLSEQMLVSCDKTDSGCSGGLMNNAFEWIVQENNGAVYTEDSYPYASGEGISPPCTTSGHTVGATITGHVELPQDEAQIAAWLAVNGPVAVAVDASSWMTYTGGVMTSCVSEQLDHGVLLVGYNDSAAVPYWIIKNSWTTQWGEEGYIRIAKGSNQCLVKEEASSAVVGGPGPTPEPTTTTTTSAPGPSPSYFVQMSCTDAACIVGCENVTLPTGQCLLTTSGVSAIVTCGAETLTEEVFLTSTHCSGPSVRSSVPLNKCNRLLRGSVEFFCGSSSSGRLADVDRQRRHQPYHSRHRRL
Test: qHTS Assay for Promiscuous and Specific Inhibitors of Cruzain (without detergent); note: nearly all actives have a fitted effect of over 40% in size;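 for max response, negative = inhibition: plate controls were enzyme without inhibitor for no effect and buffer without enzyme for full effect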
Settings: purified cruzain, Z-FR-AMC fluorescence, no detergent
Method in brief: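 Detergent-free condition (0.00005% Triton X-100) in acetate buffer pH 5.5 with DTT. 1.5 nM enzyme and compound were pre-mixed 15 min, then 2 uM Z-FR-AMC substrate added; reaction progress from fluorescence change between first and third reads (60 s).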
Potency is the fitted concentration of half-maximal effect.

Row | Compound | max response, negative = inhibition [%] | Potency
1 | CC(Oc1ccc(-c2ccccc2)c(F)c1)c1ccn(S(=O)(=O)c2cccc3ccccc23)n1 (stereo not drawn) |  | 12.6 µM (active)
2 | COc1cc(NC(=O)Nc2ccc(C)cc2)cc([N+](=O)[O-])c1 | -24.4 | 
3 | CCOC(=O)c1c(NC(=O)c2cc(-c3ccc(Cl)cc3)on2)sc2c1CCCC2 | 3.1 | 
4 | CC(=O)Oc1ccc(C)cc1N1C(=O)c2ccc(C(=O)O)cc2C1=O | -6.79 | 
5 | Cc1ccc(C(=O)NCCSc2c(C)[nH]c3ccccc23)cc1C | 13.2 | 
6 | COc1cccc(CNC(=O)c2ccc3c(c2)sc2nc(-c4cccc(OC)c4)cn23)c1 | -4.99 | 
7 | COc1cc(CN(CC2CCCO2)C(=O)c2ccccc2F)cc(OC)c1OC (stereo not drawn) | 17.1 | 
8 | c1cnc(Nc2nc(-c3ccc4ccccc4c3)cs2)nc1 |  | 3.98 µM (active)
9 | CCNC(=S)N(CCc1c(C)[nH]c2ccc(C)cc12)Cc1ccco1 | -13.2 | 
10 | NS(=O)(=O)c1ccc(NC(=O)COC(=O)c2c3c(nc4ccccc24)/C(=C\c2ccc4c(c2)OCO4)CCC3)cc1 |  | 20 µM (active)
11 | COc1cc(NC(=O)c2nn(-c3ccc(C)cc3)c(=O)c3c2c2ccccc2n3C)cc(OC)c1OC | -21.7 | 
12 | CCCCNC(=S)N/N=C1\CCCCc2ccccc21 | -19.4 | 
13 | Cc1ccc(CCNC(=O)c2ccc(CS(=O)(=O)Cc3cccc(C)c3)o2)cc1 | 19.9 | 
14 | O=C(CN1CCSc2ccccc21)N1CCN(c2ccccc2)CC1 | -4.92 | 
15 | Cc1cc(C)n(-c2c(F)c(F)c(COC(=O)c3ccccc3)c(F)c2F)n1 | 2.62 | 
16 | COC(=O)c1cn(-c2ccccc2)nc1-c1cccnc1 | 10.9 | 
17 | C=CCNC(=O)/C(=C\c1cccc([N+](=O)[O-])c1)NC(=O)c1ccccc1 | 10.7 | 
18 | Cc1ccccc1CNC(=O)c1ccc(NC(=O)N2CCCCc3ccccc32)cc1 | -9.89 | 
19 | Cc1ccccc1-c1nc2cc(NC(=O)c3cccc(OCCC(C)C)c3)ccc2o1 | -8.64 | 
20 | O=C(NC1CCc2ccccc21)C12CN(Cc3ccccc3)CC1C(c1cccc([N+](=O)[O-])c1)=NO2 (stereo not drawn) |  | 12.6 µM (active)
21 | Cc1nc2nc(SCC(=O)NCc3ccco3)nn2c(C)c1Cc1ccccc1 | -3.94 | 
22 | COc1ccc(S(=O)(=O)c2c(Nc3ccc(C)cc3)sc(C(=O)c3ccc(C)cc3)c2N)cc1 |  | 5.01 µM (active)

Row | Compound | max response, negative = inhibition [%] | Potency
23 | COc1ccc(-c2[nH]c3c(c2-c2c(-n4cccc4)n(C)c(=O)n(C)c2=O)c(=O)n(C)c(=O)n3C)cc1 | -3.26 | 
24 | COc1cccc(OCCn2c(-c3ccc(Br)cc3)nc3ccccc3c2=O)c1 | -14.8 | 
25 | Cn1cc(/C=C/c2nc3ccccc3c(=O)n2-c2ccccc2)c2ccccc21 | 10.3 | 
26 | Cc1ccc(Cl)cc1NC(=O)NC1COc2ccccc2C1 (stereo not drawn) | -7.18 | 
27 | Cc1ccc(/C=N/NC(=O)C2=NNC(c3ccccc3)(c3ccccc3)C2)c(O)c1 |  | 20 µM (active)
28 | COc1cc(NC(=S)NCCSc2ccc(C)cc2)cc(OC)c1 |  | 0.251 µM (active)
29 | COc1ccc(CC(=O)Nc2ccc(-c3nc4ccccc4s3)c(C)c2)cc1 | 7.02 | 
30 | COc1ccc(NC(=S)NCc2cccs2)c(OC)c1 | 1.46 | 
31 | COCCNC(=O)c1ccc2c(c1)N=C(C)c1cc(C)ccc1S2 | 12.7 | 
32 | c1ccc(CSc2nnc(-c3ccco3)c(-c3ccco3)n2)cc1 |  | 15.8 µM (active)
33 | Cc1ccc2nc(COc3cccc(NC(=O)c4cccc(Cl)c4)c3)cc(=O)n2c1 | -16.6 | 
34 | COC(=O)c1ccc(CSc2nc3ccccc3c(=O)n2-c2cccc(OC)c2)o1 |  | 25.1 µM (active)
35 | O=C(CN1CCN(Cc2ccc(Cl)cc2)C1=O)NCc1ccc(F)cc1 | -6.99 | 
36 | CCOc1ccc(-c2cc3c(=O)n(CC(=O)NCc4ccc(OC)cc4)ccn3n2)cc1 | 4.06 | 
37 | COc1cccc(NC(=O)CSc2cc(=O)n(C)c3ccc(Cl)cc23)c1 | -14.5 | 
38 | O=C(Nc1nc(-c2ccncc2)cs1)C1COc2ccccc2O1 (stereo not drawn) | -4.88 | 
39 | COC(=O)c1nc2ccccc2s1 | -9.6 | 
40 | COc1cc(-c2nnn(CC(=O)NCc3ccccc3)n2)cc(OC)c1OC | 25.6 | 
41 | CCOC(=O)c1sc(NC(=O)CSc2nc3c(c(=O)n2-c2ccccc2)SCC3)c(C(=O)OCC)c1C | -25.7 | 
42 | CCCCS(=O)(=O)c1oc(-c2cccs2)nc1S(=O)(=O)c1ccccc1 | -4.72 | 
43 | Cc1cc(NS(=O)(=O)c2ccc(NC(=O)c3ccccc3C)cc2)nc(C)n1 | 11.3 | 
44 | COc1ccc(-c2nn(-c3ccccc3)cc2/C=N/Nc2ccccn2)cc1OC | 18.4 | 

Row | Compound | max response, negative = inhibition [%] | Potency
45 | Cc1ccc(OCC(=O)OCc2cc(=O)n3nc(C4CC4)sc3n2)cc1C | -7.58 | 
46 | Cc1ccc(NC(=O)COc2ccc(-n3ccnc3)cc2)cc1Cl | 3.27 | 
47 | COC(=O)c1cc(NC(=O)CCc2c(C)nc3c4c(C)cc(C)nc4nn3c2C)cc(C(=O)OC)c1 | -14.1 | 
48 | Cc1ccc(-c2nn3c(=O)cc(CN4CCN(C(=O)Nc5cccc(C(F)(F)F)c5)CC4)nc3s2)cc1 | -9.63 | 
49 | Cc1cc2c(cc1C)N(C(=O)CN1C(=O)c3ccccc3C1=O)C(C)(C)c1ssc(=S)c1-2 |  | 2.51 µM (active)
50 | COc1cccc(/C=N\NC(=O)C2=NNC(=O)C2C)c1O (stereo not drawn) | 14.7 | 
51 | CC(=O)c1ccc(NS(=O)(=O)c2ccc(-c3cc(C)no3)s2)cc1 | -22.1 | 
52 | Nc1nc(SCc2ccccc2Cl)n[nH]1 | 3.93 | 
53 | Fc1ccc(-c2nn(-c3ccccc3Cl)c3c2cnc2ccccc23)cc1 | 4.61 | 
54 | COc1cc(OC)c(/C=N/NC(=O)c2ccc([N+](=O)[O-])cc2)cc1Br | -5.61 | 
55 | COc1ccc(OC)c(NC(=O)Cn2c(=O)n(Cc3ccccc3)c(=O)c3ccccc32)c1 | -9.43 | 
56 | Cc1cccc(NC(=O)Cn2c(=O)n(CCC(C)C)c(=O)c3cccnc32)c1 | -11.5 | 
57 | COc1ccc(-n2c(=O)c3ccccc3n(Cc3ccccc3Cl)c2=O)cc1 | 6.51 | 
58 | COC(=O)c1cccc(Cn2nnc3sc4c(c3c2=O)CCC(C(C)(C)C)C4)c1 (stereo not drawn) | 2.87 | 
59 | CC(=O)c1sc(NC(=O)c2ccc(C)cc2)nc1C | -25 | 
60 | CCc1nnc(NC(=O)CSc2nc3c(c(=O)n2-c2ccccc2OC)SCC3)s1 |  | 12.6 µM (active)
61 | O=C(ON=C1CCN(S(=O)(=O)c2ccccc2)CC1)c1ccc(Cl)cc1 | 20.4 | 
62 | CCCc1cc(-c2nc(-c3ccc(C)cc3)cs2)ccn1 | 13.4 | 
63 | COc1ccc(OCc2cccc(C(=O)N3CCCC3)c2)cc1 | 22.1 | 
64 | COCCNC(=O)COc1ccccc1C | -9.1 | 
65 | COC(=O)c1ccc(NC(=O)CSc2n[nH]c(-c3ccccc3)n2)cc1 | -7.41 | 
66 | Cc1noc(C)c1COC(=O)c1cc2ccccc2cc1O | -7.72 | 

Row | Compound | max response, negative = inhibition [%] | Potency
67 | Cc1ccc(C(=O)Oc2coc(CSc3nnc(NC(=O)c4cccs4)s3)cc2=O)cc1C |  | 25.1 µM (active)
68 | c1ccc2[nH]c(-c3nc4ccccc4[nH]3)nc2c1 | 9 | 
69 | CCS(=O)(=O)N1CCc2cc(C(=O)NCc3ccc(OC)cc3)ccc21 | -7.6 | 
70 | CC(C)=CC(=O)Nc1nnc(-c2ccc(F)cc2)s1 |  | 12.6 µM (active)
71 | Cc1ccc(NC(=O)c2cc3cc(C)ccc3n2C)cc1 | -3.53 | 
72 | O=C(CCSCc1ccccc1F)N1CCN(c2ccc(Cl)cc2)CC1 | 2.72 | 
73 | C/C(=C\c1ccco1)C1Nc2cccc3cccc(c23)N1 |  | 3.16 µM (active)
74 | Cc1ccc(CCC(=O)Nc2ncc(Cc3cc(Cl)ccc3Cl)s2)o1 |  | 25.1 µM (active)
75 | O=C(c1ccccc1F)N1CCC(c2nc3c(nnn3Cc3cccc(F)c3)c(=O)[nH]2)CC1 | -6.41 | 
76 | CCC(=O)N1CCc2cc(Br)cc(S(=O)(=O)Nc3ccc(C)cc3C)c21 | -1.34 | 
77 | CC(=O)c1c(C)[nH]c(C(=O)OCC(=O)Nc2cc(S(=O)(=O)N3CCCCC3)ccc2C)c1C | 9.33 | 
78 | CCNC(=O)c1cc2n(n1)CCCN(Cc1ccc(C)cc1)C2=O | 4.87 | 
79 | COCCn1c(SCC(=O)Nc2ccc3c(c2)CCC3)nc2ccccc2c1=O | 7.57 | 
80 | CSc1nc(-c2ccccc2Cl)nc2c1Cc1c(CO)cnc(C)c1O2 | -8.02 | 
81 | CCOC(=O)C1=C(O)CSC1=Nc1cccc(Cl)c1 | -9.26 | 
82 | CC(=C1C(=O)c2ccccc2C1=O)N1CCN(c2ccccn2)CC1 | -6.99 | 
83 | COc1ccc(C2=NS(=O)(=O)N(C)C(C(=O)NC(C)c3ccccc3)=C2)cc1 (stereo not drawn) | -27.6 | 
84 | N#Cc1c(NC(=O)CSc2nc3ccccc3c(=O)n2Cc2ccco2)sc2c1CCCC2 |  | 10 µM (active)
85 | Cc1cc(N2CCN(S(=O)(=O)c3ccc(C)c(C)c3)CC2)c2ccccc2n1 | 1.17 | 
86 | Cc1ccc(S(=O)(=O)NCCC(=O)Nc2ccc(C)c(Cl)c2)cc1C | -0.389 | 
87 | COc1cc(C2c3c(oc4ccccc4c3=O)C(=O)N2c2nc(C)c(C)s2)ccc1O (stereo not drawn) | -4.14 | 
88 | COc1ccc(C(=O)Nc2nc(-c3ccc(OC)cc3)c(-c3ccc([N+](=O)[O-])cc3)s2)cc1 |  | 7.94 µM (active)
